# Compound activity from PubChem BioAssay.
# CtBP-E1A blk: CtBP/E1A binding inhibition; activity change, % (no concentration beside the values); actives 0.49% (n = 340,000); AlphaScreen GST-E1A/His-CtBP binding, 1536-well; stronger effect = lower value; in the data active means activity change below about -65%; inconclusive means mostly about -30% to -63%; further: on the % scale 0 is the no-effect control and ±100 the full control effect
#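 Protein mix (5X: 125 nM each GST-E1A, His-CtBP) was incubated with pinned compound 2 h at 37 deg C in dark, in 50 mM Tris pH 8.0 buffer with 300 mM NaCl. Glutathione donor and nickel acceptor beads followed; AlphaScreen signal read after 1 h.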
# Six1-Eya2 inh: inhibitors of human Six1/Eya2 interaction; AlphaScreen GST-Six1/His-Eya2 binding, biochemical; stronger effect = lower value; AID 651725; actives 0.56% (n = 360,000); Q15475+O00167; activity change, % (concentration not given with the values); in the data active means activity change below about -65%; inconclusive means mostly about -30% to -63%; further: on the % scale 0 is the no-effect control and ±100 the full control effect
#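 Compounds are tested against tagged Six1 and Eya2 proteins bridged by glutathione donor and nickel acceptor beads; after a one-hour incubation at 37 °C without light, AlphaScreen emission is recorded.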
# CBFb-RUNX1 inh: blocks binding between human CBF-beta and RUNX1 | 230,000 tested, under 10 active | Potency, µM (series often up to 59.8 µM), for inactives: top-dose activity, negative = inhibition, usual class: inhibitors | AlphaScreen CBFb-His/RUNX1-biotin binding, biochemical | Q01196+Q13951; further: % of control where 0% means no effect
#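 Read-out: AlphaScreen. Format: His-CBF-beta with biotinylated RUNX1 (30 nM each) preincubated 20 min, compound 15 min, Ni-chelate plus streptavidin beads 90 min; room temperature throughout.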
# Gal4-VP16 FLuc: Gal4-VP16 reporter inhibition counter-screen; Potency, µM (highest dose often 53.6 µM), inactives show top-dose activity, negative = inhibition, most hits filed as inhibitors; Drosophila S2 Gal4-VP16 UAS-luciferase, luminescence, 20 h; actives 3.5% (n = 310,000);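 further: Gal4-VP16 expression switched on by copper sulfate through the metallothionein promoter; potency means the concentration at half of the fitted maximal effect; on the % scale 0 is the no-effect control and ±100 the full control effect; nearly all actives have a fitted effect of over 50% in size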
# MBNL1 CUG block: blocks human MBNL1 binding to CUG repeat RNA. Q9NR56. TR-FRET MBNL1-His/biotin-(CUG)12 binding, 665/545 ratio. Potency, µM (doses to about 57.5 µM), inactives show at the highest dose activity change, negative = inhibition, hits mostly inhibitors. actives 0.036% (n = 280,000); active means well fitted inhibition curve with a large enough effect in the signal ratio, with a control signal flat, not every such curve was filed as active; inconclusive means small, poorly fitted or top-dose-only effect, or effect the other way, or a change in a side signal; inactive means no such curve, though single readings can be large or run the other way; the % refers to the signal ratio; further: potency means the concentration at half of the fitted maximal effect; on the % scale 0 is the no-effect control and ±100 the full control effect
#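 Compound titration spanned 92 nM–58 uM against the MBNL1-His/biotin-(CUG)12 complex. After 60 min at room temperature with 5 nM streptavidin-XL665 and 0.055 ng/ul terbium anti-His, ratiometric 665/545 nm emission (Ex 340 nm) normalized to controls.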
# RORg inh: ROR gamma (mouse) transcription inhibition | actives 5.4% (n = 310,000) | Drosophila S2 Gal4-RORgamma UAS-luciferase reporter, 20 h | P51450 | AID 2551 | Potency, µM (series often up to 53.6 µM), for the others: at the top dose activity change, negative = inhibition, actives largely listed as inhibitors; further: potency means the concentration at half of the fitted maximal effect; on the % scale 0 is the no-effect control and ±100 the full control effect; nearly all actives have a fitted effect of over 60% in size
# Target sequence (P51450 whole entry, looked up, the tested form may be a part): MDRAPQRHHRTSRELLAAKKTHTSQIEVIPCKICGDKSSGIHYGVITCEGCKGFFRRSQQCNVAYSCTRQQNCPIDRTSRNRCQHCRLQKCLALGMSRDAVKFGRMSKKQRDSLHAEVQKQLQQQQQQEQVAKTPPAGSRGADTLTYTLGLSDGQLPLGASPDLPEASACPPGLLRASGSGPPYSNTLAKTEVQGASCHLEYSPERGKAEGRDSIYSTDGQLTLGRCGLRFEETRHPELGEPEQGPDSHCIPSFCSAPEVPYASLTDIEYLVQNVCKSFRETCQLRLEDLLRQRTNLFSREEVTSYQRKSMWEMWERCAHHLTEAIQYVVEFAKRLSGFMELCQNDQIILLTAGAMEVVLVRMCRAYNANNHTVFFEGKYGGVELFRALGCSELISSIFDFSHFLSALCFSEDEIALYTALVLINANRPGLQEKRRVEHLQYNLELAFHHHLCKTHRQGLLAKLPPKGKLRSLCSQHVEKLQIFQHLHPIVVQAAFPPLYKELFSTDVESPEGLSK
#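 Luminescence from a UAS-regulated Photinus luciferase reporter in stably transfected Drosophila Schneider cells is measured; decreased signal marks ROR gamma inhibition. Fusion expression is induced by 700 uM copper sulfate for 20 hr.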
# The depositor's hits bear a star; ? = inconclusive; nt = no result given; [ ] = dose if it differs, or a comment. A selection: hits, their analogues and other compounds. The true share with any hit is near 5.5%. Unless noted, the call rests on the fitted dose curve; in most records, active means well fitted curve in the direction sought with a large enough effect; inconclusive means small, poorly fitted or top-dose-only effect, or another doubt; inactive means no such curve, though single readings can be large; an effect the other way counts as inactive or inconclusive.
SMILES,CtBP-E1A blk,Six1-Eya2 inh,CBFb-RUNX1 inh,Gal4-VP16 FLuc,MBNL1 CUG block,RORg inh
Cc1nn(-c2ccccc2)c(Cl)c1C(=O)Nc1nnc(C2CCCCC2)s1,-2,-1,-1%,?,-3%,13µM*
COc1cc(C(C(=O)NC2CCCCC2)N(C(=O)c2cnccn2)c2ccccc2)cc(OC)c1OC (stereo unspecified),1,2,nt,-3%,-1%,4%
CCn1ccc(=N)cc1,7,5,5%,16µM*,-10%,5%
NC(=S)N/N=C/c1ccccc1OC(=O)/C=C/c1ccccc1,-93*,?,nt,3.5µM*,14%,3.5µM*
CCOc1ccc(NC(=S)Nc2ccc(F)cc2)cc1,nt,0,nt,?,2%,13µM*
Cc1ccc(C(=O)N/C(=C\c2ccc(-c3ccccc3[N+](=O)[O-])o2)C(=O)NCCCN(C)C)cc1,-24,-8,nt,9%,?,-43%
COc1ccc(NC(=O)CSc2cccc3cccnc23)c(OC)c1,-6,-21,-6%,-5%,nt,-11%[10 µM]
Cc1ccccc1NC(=O)C(=Cc1ccc(C(=O)O)cc1)C(=O)Nc1ccccc1C,-13,?,6%,?,2%,7.9µM*
CCCN(Cc1ccccc1)C(=S)Nc1cccc(C(F)(F)F)c1,nt,3,?,?,nt,-35%[10 µM]
COc1ccc(C(=O)Nc2nc3ccccc3[nH]2)cc1S(=O)(=O)N1CCCC1,-70*,?,-2%,?,-5%,11µM*
CCCOc1ccc(/C=N/Nc2ccccn2)cc1OC,-4,-5,-1%,2%,nt,9%
CCn1c(SCC(=O)N/N=C/c2ccc(OC)c(OC)c2)nc2ccccc21,-15,-11,0%,0%[0.365 µM],13%,21%
Cc1sc2nc(CSC(C)C(=O)NC3(C#N)CCCCC3)[nH]c(=O)c2c1C (stereo unspecified),5,-3,nt,nt,nt,nt
Cc1nnc(SCc2nnc(-c3ccccc3Br)o2)s1,0,0,3%,-1%,-8%,20%
COc1ccc(OCCC(=O)Nc2nccs2)cc1,0,-4,-2%,?,0%,?
CN(CC(=O)O)Cc1nc2ccccc2[nH]1,?,-76*,?,12%,7%,?
COC(=O)c1cn[nH]c1NC(=S)Nc1ccc(C)cc1Cl,4,1,-5%,3.5µM*,14%,2.8µM*
COc1ccc(NS(=O)(=O)c2ccc3c(c2)OCCO3)cc1OC,4,1,nt,7.1µM*,-3%,?
CC(C)Cc1cc(CN2CCC(CO)(Cc3cccc(C(F)(F)F)c3)CC2)[nH]n1,-4,-7,4%,?,-2%,4.5µM*
CCOc1ccc(-n2c(-c3ccccc3)c[n+]3c2CCCCC3)cc1,-3,2,8%,3.5µM*,-8%,?
CC12CC3CC(C)(C1)CC(C(=O)NNC(=O)c1ccncc1)(C3)C2,-1,1,nt,-6%,-9%,5%
Cc1ccc(-n2[nH]c(=O)c(-c3ccccn3)c2C)cc1,-21,-22,1%,2.8µM*,4%,1.3µM*
CCCCCC(C)NC(=O)CN1C(=O)NC(C)(c2ccc3ccccc3c2)C1=O (stereo unspecified),-2,-7,nt,13µM*,-2%,5µM*
Cc1cccc2nc(CSc3nnc4ccccn34)cn12,7,3,6%,?,-4%,11µM*
C/C(CC1CC2=C(CC1(C)C)C(C)(C)CCC2)=N\NC(N)=S (stereo unspecified),0,-2,-5%,3.2µM*,6%,2µM*
SMILES,CtBP-E1A blk,Six1-Eya2 inh,CBFb-RUNX1 inh,Gal4-VP16 FLuc,MBNL1 CUG block,RORg inh
O=c1c(CCc2ccccc2)nc2cnc(N3CCNCC3)nc2n1Cc1ccc(F)cc1,nt,nt,nt,?,nt,4.5µM*
CC(C(=O)Nc1ccccc1-c1ccccc1)N(C)Cc1nc2ccccc2c(=O)[nH]1 (stereo unspecified),nt,-7,10%,-8%,-2%,14µM*
COCCNC(=S)N(CCc1c(C)[nH]c2ccc(OC)cc12)Cc1ccco1,-17,-11,nt,15%,-8%,14%
O=c1c2ccccc2nc(-c2ccco2)n1Cc1ccccc1,-1,-3,2%,?,5%,19%
COc1ccc(OC)c(S(=O)(=O)Nc2ccc(Oc3ccccc3)cc2)c1,-1,-1,4%,6.3µM*,4%,?
CCOc1ccc2nc(NC(=O)Cn3c(C)csc3=O)sc2c1,-6,-13,nt,nt,nt,nt
CC1(CCC(=O)N2CCCC(N3CCN(c4ccc(F)cc4)CC3)C2)CC1 (stereo unspecified),0,9,nt,-12%,-3%,6%
S=C(NCc1ccco1)Nc1cc(Cl)c(Cl)cc1Cl,5,4,1%,?,?,?
CC(=NNC(=S)N1CC2CCC(CC2)C1)c1ccncn1,-96*,?,nt,nt,nt,nt
C/C(=N\NC(=S)NCc1ccccc1)c1ccc(C(C)(C)C)cc1,-11,-15,-7%,1.4µM*,-6%,1µM*
O=C(OCC(=O)N1CCc2ccccc2C1)c1ccc(F)cc1Cl,-8,17,nt,nt,nt,nt
Fc1ccc(Br)cc1C1C=C(c2ccc(Br)s2)Nc2ncnn21 (stereo unspecified),-7,-19,-3%,3%[0.365 µM],126%,35µM*
O=C(CC[C@H]1O[C@@H](n2cnc3c(NC(=O)c4ccccc4)ncnc32)[C@H](O)[C@@H]1O)N[C@@H](CO)Cc1c[nH]c2ccccc12,0,-8,nt,nt,nt,nt
COc1ccc(C(Cl)=C(C=O)c2ccc(OC)c(OC)c2)cc1OC,-21,1,nt,nt,nt,nt
CS(=O)(=O)c1nc(-c2ccccc2)cc(C(F)(F)F)n1,4,-3,5%,1.6µM*,-7%,0.5µM*
Cc1ccc(NC(=O)c2sc3ccccc3c2Cl)nc1,2,4,0%,?,6%,?
Cc1cc(C(=O)Nc2ccccn2)cs1,4,0,8%,?,-3%,11µM*
O=C(COC(=O)c1ccco1)NCCc1ccc(Cl)cc1,nt,-2,nt,nt,nt,nt
CCOC(=O)C1CCC(C(=O)OCC)N1c1ccc(C=O)cc1 (stereo unspecified),-14,-6,nt,nt,nt,nt
